The panel holds about 83,000 compounds, 20% with a hit somewhere; the sample as a whole holds those more often.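 48-hour exposure, single concentration, 96-well plates; percent growth endpoint where 0 means no net growth. Active: below 10.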 Values without a mark were called inactive. The source made the active and inactive calls.
Key:
Assay in all cases: NCI-60 one-dose screen, 48 h (100 = growth as untreated, 0 = no growth, -100 = all killed)
Settings in all cases: 10 µM unless noted
SR leukemia = system: SR leukemia
RPMI-8226 leukemia = system: RPMI-8226 leukemia
OVCAR-8 ovarian = system: OVCAR-8 ovarian
OVCAR-5 ovarian = system: OVCAR-5 ovarian
OVCAR-4 ovarian = system: OVCAR-4 ovarian
SK-OV-3 ovarian = system: SK-OV-3 ovarian
IGROV1 ovarian = system: IGROV1 ovarian
OVCAR-3 ovarian = system: OVCAR-3 ovarian
HS 578T breast = system: HS 578T breast
NCI/ADR-RES ovarian = system: NCI/ADR-RES ovarian

Compound	growth (SR leukemia)	growth (RPMI-8226 leukemia)	growth (OVCAR-8 ovarian)	growth (OVCAR-5 ovarian)	growth (OVCAR-4 ovarian)	growth (SK-OV-3 ovarian)	growth (IGROV1 ovarian)	growth (OVCAR-3 ovarian)	growth (HS 578T breast)	growth (NCI/ADR-RES ovarian)
O=C(CBr)c1ccc(OC(=O)c2ccccc2)cc1	88.6%	89.9%	104%	102%	99%	100%	116%	105%	108%	101%
O=S(=O)(O)c1cnccn1	110%	104%	107%	96.6%	113%	89.6%	105%	103%	112%	102%
O=C1C=C(Cl)C(=O)c2ccccc21	94.7%	84.7%	91.6%	113%	92.5%	94.7%	92.3%	89.8%	111%	102%
Clc1ccc(-n2ncc3c(NCCCN4CCOCC4)ncnc32)cc1	88.9%	93.7%	100%	92.2%	102%	93.1%	103%	105%	91.5%	86.8%
O=[N+]([O-])c1ccc(Oc2ccccc2Cl)c([N+](=O)[O-])c1	1.58% (active)	78.4%	93.2%	116%	56.4%	99.8%	104%	94.1%	77.7%	72.7%
CC1(C)CCCC2=C1C(=O)N(SC(Cl)(Cl)Cl)C2=O	77.2%	91.9%	102%	103%	98.2%	93.7%	103%	104%	102%	105%
C/C(=N/NC(N)=S)c1ccc(C)cc1	94.6%	71.4%	76.7%	111%	88%	98.8%	105%	62.8%	102%	76%
CCCCCC/C=C1\CCC(CN2CCCC2)C1=O (stereo not given)	43.5%	-12.2% (active)	106%	135%	109%	110%	113%	103%	96.3%	105%
O=C(/C(Cl)=N/O)c1ccc(-c2ccccc2)cc1	-24% (active)	85.2%	97.8%	109%	112%	99.5%	71.8%	72.3%	110%	99.9%
CCCCCCCCCCCC1=NCCCN1CCCC	57.6%	93.4%	101%	93.4%	101%	102%	105%	104%	112%	96.8%
S=C(SSC(=S)N1CCOCC1)N1CCOCC1	31.4%	76.9%	96.8%	106%	65.7%	102%	29.1%	74.6%	97.7%	106%
CC(C)(C)CC(C)(C)c1ccc(OCCOCCSC(=N)N)cc1	-24.4% (active)	-43.6% (active)	58.5%	73.6%	33%	55.9%	54.9%	25.3%	33.9%	45.5%
COc1ccc2nc3cc(Cl)ccc3c(NCCCCCN3CCCCC3)c2c1	-17.9% (active)	-27% (active)	-13.6% (active)	-27.1% (active)	-61% (active)	-15.2% (active)	5.24% (active)	-21.8% (active)	35.3%	-8.47% (active)
CCCCC(CCc1ccc([N+](=O)[O-])cc1)(C(C)=O)C(=O)OCC (stereo not given)	63.5%	96.2%	104%	105%	89.5%	112%	101%	96.4%	92%	104%
OCCOSCCO	90.1%	133%	106%	99.5%	102%	117%	112%	120%	115%	113%
OC(CSc1ccccc1)CN1CCN(c2ccc(Cl)cc2)CC1 (stereo not given)	86.6%	81.4%	99.6%	102%	92.1%	110%	114%	121%	115%	89.1%
Cc1cc(C)c([I+]c2c(C)cc(C)cc2C)c(C)c1	-49.1% (active)	-8.17% (active)	-60.3% (active)	-7.26% (active)	-44.8% (active)	-26.4% (active)	-47.6% (active)	-44.9% (active)	20.5%	78%
CCCCCCCCCCCC[n+]1ccc2ccccc2c1	-29.7% (active)	-53.7% (active)	-37% (active)	7.35% (active)	-17.2% (active)	-26.2% (active)	-51.9% (active)	-70.3% (active)	15.1%	54.2%
COc1cc(OC)c(/C=C/c2c3ccccc3cc[n+]2C)c(OC)c1	-18.2% (active)	6.51% (active)	5.21% (active)	56.5%	24.9%	35%	13.2%	5.9% (active)	46.3%	96.6%
CCN(CC)CCNC(Cc1ccccc1)c1ccc(OCc2ccccc2)cc1 (stereo not given)	24.7%	34.8%	79.7%	56.2%	66.7%	83.1%	57.7%	95.4%	70.8%	76.1%
Cc1cc(C(N)=O)cc(C)c1C(=O)OCCCl	89.6%	111%	102%	108%	103%	105%	111%	99.5%	97%	107%
CN(C)c1ccc(C(C#N)(c2ccccc2)c2ccc(N(C)C)cc2)cc1	15.9%	14.9%	23.4%	106%	83.5%	92.5%	83%	72.3%	33.2%	73.8%
c1ccc(-c2cc3cc4ccccc4cn3c2)cc1	67.4%	66.4%	85.4%	112%	76.4%	92.2%	79.7%	88.9%	88.2%	91.7%
O=C(c1ccccc1)c1cc2ccccc2oc1=O	107%	84.3%	96.9%	102%	95.2%	100%	64.8%	107%	90.6%	100%
CN(C)c1ccc(C(=C2C=CC(=[N+](C)C)C=C2)c2ccc(N(C)C)cc2)cc1	-14.3% (active)	-51.8% (active)	-44.8% (active)	-34.4% (active)	-18.5% (active)	-90.9% (active)	-37.2% (active)	-91.1% (active)	1.62% (active)	-18.8% (active)
CCOC(=O)c1cc(CC)sc1NC(=O)CC(C)=O	35.1%	37.4%	43%	96.7%	43.3%	84.6%	59.7%	65.3%	49.9%	40%
CCCCCCCCCCCCCCCCCC[S+](C)CC (stereo not given)	32.7%	30.4%	13.9%	9.31% (active)	7.76% (active)	49.5%	-34.2% (active)	45.1%	35.9%	84.7%
CN(Cc1ccccc1)c1ccc(SC#N)cc1	-6.68% (active)	74.8%	85%	106%	68.9%	112%	98.8%	71.4%	89.7%	86.7%
O=C1CSC(=S)N1Cc1cccnc1	-10.3% (active)	9.56% (active)	53.8%	106%	91.7%	106%	114%	99.2%	114%	106%

Source: PubChem BioAssay (NCI)
